Experimental data reported in PubChem BioAssay.
Where “and” joins values, the source holds several entries; their conditions need not be identical. Equal values may be shown once. Calls of active or inactive are those of the source. Unless noted, the rule behind the calls is not given here.

Key:
[1] = system: Hepatitis C virus NS3 helicase; experiment: blockers of NS3h binding to ssDNA – biochemical, fluorescence polarization, LOPAC1280 library, primary screen (AID 687035; in the data active = inhibition above about 37%); conditions: Purified HCV NS3 helicase, Cy5-dT15 ssDNA binding fluorescence polarization; stronger effect = higher value; concentration not given here
[2] = compounds altering Cy5-DNA-NS3h complex signal – biochemical, LOPAC1280, artefact control for HCV NS3 helicase inhibitor project (AID 687037); conditions: Cy5-DNA-NS3h complex fluorescence interference counterscreen
[3] = viability loss with induced miR-34 in A549 – imaging, A549 dox-inducible miR-34, nuclei and caspase counts, primary screen (AID 1347080;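 active = compounds whose cell count with miR-34 switched on is under 0.7 times the count with it off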); conditions: A549 miR-34 inducible, Hoechst nuclei count, 48 h
[4] = chitosan synthesis blockers in C. neoformans – flow cytometry, Cibacron Brilliant Red staining (AID 1347148); conditions: Cryptococcus neoformans chitosan, stronger effect = lower value; at 10 µM unless noted;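 note: compound exposure lasted three days at 37 degrees C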
[5] = blockers of cellular phospholipid synthesis – cell-based, LOPAC library, screen 4, primary screen (AID 1347384); conditions: animal cells, phospholipid biosynthesis inhibition screen; at 10 µM
[6] = galactose survival enhancers in mitochondrial complex I cybrids – cell-based, galactose medium, ATP luminescence, primary screen (AID 1645843;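 active = z-score of at least 1.8 in each of two replicates, scored against plate mean and spread of sample wells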;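 note: positive z means more ATP and so rescue of galactose-driven cybrid death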); conditions: complex I mutant cybrid cells, 72 h, stronger effect = higher value
[7] = compounds altering circadian rhythm period length – cell-based, LOPAC library, luminescence reporter (AID 2774); conditions: circadian reporter cells, at 7 µM, actives lie on both sides;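 note: values are relative to mean of DMSO wells on each plate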
[8] = compounds altering viability of human ES cells (AID 493140); conditions: human embryonic stem cell survival screen; stronger effect = higher value;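 note: cells exposed to compounds for four days before counting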
[9] = MELAS cybrid and Rieske KO viability enhancers – cell-based, MELAS cybrids, Rieske KO mouse fibroblasts, CellTiter-Glo, primary screen (AID 1508586;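 active = mean z-score across replicates of 1.96 or higher in either the MELAS or the Rieske mutant cell line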;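 note: z relative to plate mean and SD of compound and empty wells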); conditions: low glucose
[10] = P. berghei load reduction in hepatocytes – cell-based, HepG2, luciferase luminescence, HepG2 viability, primary screen (AID 624349; in the data active = parasite load remaining mostly below about 12%, no sharp cut-off; inactive = mostly above about 10%;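 note: 100% = mean of DMSO negative control wells on the same plate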); conditions: P. berghei liver stage in HepG2, luciferase luminescence, concentration not given here; parasite load remaining: stronger effect = lower value; viability: measured here: HepG2 viability without parasites
[11] = stronger effect = lower value, cell number ratio, induced over uninduced
[12] = measured here: relative caspase fold change +Dox/-Dox
[13] = measured here: total cells with miR-34 induction, stronger effect = lower value
[14] = measured here: total cells without miR-34 induction
[15] = MELAS cybrid survival, CellTiter-Glo 48 h, stronger effect = higher value
[16] = Rieske KO mouse fibroblast survival, CellTiter-Glo 72 h

**Q.** For `NCCNS(=O)(=O)c1cccc2c(Cl)cccc12`, which inhibition [1] is on record?
**A.** -2% (inactive)

**Q.** What about the fluorescence ratio (interference) [2] of the same compound?
**A.** 1 (inactive)

**Q.** What about the fold change [3, 11] of the same compound?
**A.** 1.01 (inactive) and 0.93 (inactive)

**Q.** What about the fold change [3, 12] of the same compound?
**A.** 0.86 and 1.13

**Q.** And the cell count [3, 13]?
**A.** 9070 and 4030

**Q.** What about the cell count [3, 14] of the same compound?
**A.** 9000 and 4330

**Q.** What about the fold fluorescence [4] of the same compound?
**A.** 10.8 [at 175.6 µM] (inactive)

**Q.** And the outcome [5]?
**A.** inactive

**Q.** And the z-score [6]?
**A.** -0.845 (inactive)

**Q.** Which period change [7] does the source give for `CC(C)(C)c1cc(/C=C(\C#N)C(N)=S)cc(C(C)(C)C)c1O` here?
**A.** 0.535 h (inactive)

**Q.** What about the survival [8] of the same compound?
**A.** 106 (inactive)

**Q.** And the inhibition [1]?
**A.** 5% (inactive)

**Q.** And the fluorescence ratio (interference) [2]?
**A.** 1 (inactive)

**Q.** And the fold change [3, 11]?
**A.** 1.09 (inactive) and 1.17 (inactive)

**Q.** And the fold change [3, 12]?
**A.** 1.31 and 0.937

**Q.** And the cell count [3, 13]?
**A.** 4070 and 1820

**Q.** What about the cell count [3, 14] of the same compound?
**A.** 3720 and 1560

**Q.** And the fold fluorescence [4]?
**A.** 11.2 [at 158 µM] (inactive)

**Q.** What about the outcome [5] of the same compound?
**A.** active

**Q.** What about the z-score [6] of the same compound?
**A.** -1.35 (inactive)

**Q.** What does the source list for `O=C1NC(O)=NC1(c1ccccc1)c1ccccc1`?
**A.** period change [7]: -0.095 h (inactive); inhibition [1]: -2% (inactive); fluorescence ratio (interference) [2]: 1.1 (inactive); fold change [3, 11]: 0.966 (inactive) and 0.93 (inactive); fold change [3, 12]: 1.46 and 0.866; cell count [3, 13]: 9800 and 7860; cell count [3, 14]: 10100 and 8450; fold fluorescence [4]: 4.71 [at 198.2 µM] (inactive); z-score [9, 15]: -0.314 (inactive); z-score [9, 16]: -0.0769; z-score [6]: 0.26 (inactive)

**Q.** What does the source list for `CC[N+](C)(CC)CCC[n+]1c(-c2ccccc2)c2cc(N)ccc2c2ccc(N)cc21`?
**A.** survival [8]: 5.17 (inactive); parasite load remaining [10]: 62.2% (inactive); viability [10]: 92.5%; fold change [3, 11]: 0.82 (inactive) and 0.917 (inactive); fold change [3, 12]: 1.46 and 1.13; cell count [3, 13]: 7160 and 5250; cell count [3, 14]: 8730 and 5720; fold fluorescence [4]: 8.39 [at 120.6 µM] (inactive); z-score [9, 15]: -0.661 (inactive); z-score [9, 16]: 1.71

**Q.** For `CCCCCCCCCCCCCCCCOC[C@H](COP(=O)([O-])OCC[N+](C)(C)C)SC(=O)CCCCCC`, which fold change [3, 11] is on record?
**A.** 0.987 (inactive)

**Q.** And the fold change [3, 12]?
**A.** 1.56

**Q.** What about the cell count [3, 13] of the same compound?
**A.** 5880

**Q.** And the cell count [3, 14]?
**A.** 5950

**Q.** With `CC(C)(C)C(=O)Nc1ccccc1` as the compound, how does the fold change [3, 11] read?
**A.** 0.896 (inactive)

**Q.** And the fold change [3, 12]?
**A.** 1.18

**Q.** And the cell count [3, 13]?
**A.** 5080

**Q.** And the cell count [3, 14]?
**A.** 5670

**Q.** With `CCCCC/C=C\C/C=C\C/C=C\C/C=C\CCCCCC(=O)O` as the compound, how does the survival [8] read?
**A.** 79.5 (inactive)

**Q.** What about the fold change [3, 11] of the same compound?
**A.** 1.01 (inactive) and 0.958 (inactive)

**Q.** And the fold change [3, 12]?
**A.** 1.23 and 0.967

**Q.** What about the cell count [3, 13] of the same compound?
**A.** 6030 and 5700

**Q.** What about the cell count [3, 14] of the same compound?
**A.** 5980 and 5950

**Q.** What about the fold fluorescence [4] of the same compound?
**A.** 4.08 (inactive)

**Q.** For `O=c1oc(Cl)c(Cl)c2ccccc12`, which period change [7] is on record?
**A.** -0.015 h (inactive)

**Q.** What about the inhibition [1] of the same compound?
**A.** -3% (inactive)

**Q.** What about the fluorescence ratio (interference) [2] of the same compound?
**A.** 1 (inactive)

**Q.** And the fold change [3, 11]?
**A.** 1.11 (inactive) and 1.06 (inactive)

**Q.** And the fold change [3, 12]?
**A.** 1.14 and 0.927

**Q.** And the cell count [3, 13]?
**A.** 6300 and 1380

**Q.** What about the cell count [3, 14] of the same compound?
**A.** 5680 and 1300

**Q.** And the fold fluorescence [4]?
**A.** 6.4 [at 232.5 µM] (inactive)

**Q.** What about the outcome [5] of the same compound?
**A.** inactive

**Q.** What about the z-score [6] of the same compound?
**A.** -1.02 (inactive)

**Q.** For `C[C@@H](O)CCC[C@@H](O)/C=C/[C@@H]1[C@@H](CCCCCCC(=O)O)[C@@H](O)C[C@H]1O`, which fold change [3, 11] is on record?
**A.** 0.879 (inactive)

**Q.** What about the fold change [3, 12] of the same compound?
**A.** 1.31

**Q.** What about the cell count [3, 13] of the same compound?
**A.** 5220

**Q.** What about the cell count [3, 14] of the same compound?
**A.** 5940

**Q.** Which period change [7] does the source give for `CCCCCCCCCCC/C=C\C(C)(C)/C=C\CCCC(=O)O` here?
**A.** -0.11 h (inactive)

**Q.** What about the survival [8] of the same compound?
**A.** 88.8 (inactive)

**Q.** What about the inhibition [1] of the same compound?
**A.** 0% (inactive)

**Q.** What about the fluorescence ratio (interference) [2] of the same compound?
**A.** 0.9 (inactive)

**Q.** And the fold change [3, 11]?
**A.** 0.986 (inactive) and 1.01 (inactive)

**Q.** And the fold change [3, 12]?
**A.** 1.15 and 1.25

**Q.** And the cell count [3, 13]?
**A.** 9810 and 5810

**Q.** What about the cell count [3, 14] of the same compound?
**A.** 9950 and 5750

**Q.** What about the fold fluorescence [4] of the same compound?
**A.** 5.21 (inactive)

**Q.** What about the outcome [5] of the same compound?
**A.** inactive

**Q.** What about the z-score [6] of the same compound?
**A.** 0.145 (inactive)

**Q.** For `CS(=O)(=O)Nc1ccc([N+](=O)[O-])cc1OC1CCCCC1`, which fold change [3, 11] is on record?
**A.** 0.816 (inactive) and 0.974 (inactive)

**Q.** What about the fold change [3, 12] of the same compound?
**A.** 1.1 and 1.38

**Q.** What about the cell count [3, 13] of the same compound?
**A.** 4510 and 5650

**Q.** What about the cell count [3, 14] of the same compound?
**A.** 5530 and 5800

**Q.** And the fold fluorescence [4]?
**A.** 5.81 [at 159.1 µM] (inactive)

**Q.** For `CCCCCC#CCC#CCC#CCC#CCCCC(=O)O`, which survival [8] is on record?
**A.** 87.3 (inactive)

**Q.** What about the fold change [3, 11] of the same compound?
**A.** 0.956 (inactive) and 0.974 (inactive)

**Q.** And the fold change [3, 12]?
**A.** 1.11 and 0.98

**Q.** And the cell count [3, 13]?
**A.** 5420 and 5670

**Q.** What about the cell count [3, 14] of the same compound?
**A.** 5670 and 5820

**Q.** And the fold fluorescence [4]?
**A.** 5.73 (inactive)

**Q.** What does the source list for `COc1ccc2c(c1)c(CC(=O)Oc1ccc(-c3cc(=S)ss3)cc1)c(C)n2C(=O)c1ccc(Cl)cc1`?
**A.** fold change [3, 11]: 0.929 (inactive); fold change [3, 12]: 2.02; cell count [3, 13]: 5100; cell count [3, 14]: 5490

**Q.** Which results are given for `O=S(=O)(NO)c1ccccc1`?
**A.** fold change [3, 11]: 1.01 (inactive); fold change [3, 12]: 0.412; cell count [3, 13]: 5110; cell count [3, 14]: 5060

**Q.** Which results are given for `Nc1ccc2c3c(cccc13)C(=O)NC2=O`?
**A.** period change [7]: 0.025 h (inactive); inhibition [1]: -1% (inactive); fluorescence ratio (interference) [2]: 1 (inactive); fold change [3, 11]: 0.949 (inactive) and 1.13 (inactive); fold change [3, 12]: 1.39 and 0.672; cell count [3, 13]: 8220 and 6020; cell count [3, 14]: 8660 and 5330; fold fluorescence [4]: 4.37 [at 235.6 µM] (inactive); outcome [5]: inactive; z-score [6]: 0.605 (inactive)

**Q.** Which results are given for `C[C@@]1(C2CCCC2)Cc2cc(OCC(=O)O)c(Cl)c(Cl)c2C1=O`?
**A.** period change [7]: 0.04 h (inactive); inhibition [1]: -6% (inactive); fluorescence ratio (interference) [2]: 1 (inactive); fold change [3, 11]: 1.13 (inactive) and 0.909 (inactive); fold change [3, 12]: 0.91 and 1.29; cell count [3, 13]: 11200 and 5500; cell count [3, 14]: 9900 and 6050; fold fluorescence [4]: 4.41 [at 140 µM] (inactive); outcome [5]: inactive; z-score [6]: 0.845 (inactive)

**Q.** With `CC(C)(C)OC(=O)N1CCC(OCc2nc(-c3ccncc3)no2)CC1` as the compound, how does the fold change [3, 11] read?
**A.** 1.03 (inactive)

**Q.** And the fold change [3, 12]?
**A.** 0.58

**Q.** What about the cell count [3, 13] of the same compound?
**A.** 5600

**Q.** What about the cell count [3, 14] of the same compound?
**A.** 5430

**Q.** With `CC/C=C\C/C=C\C/C=C\CCCCCCCCCC(=O)O` as the compound, how does the survival [8] read?
**A.** 95.1 (inactive)

**Q.** And the fold change [3, 11]?
**A.** 1.09 (inactive) and 1.03 (inactive)

**Q.** And the fold change [3, 12]?
**A.** 1.26 and 1.06

**Q.** What about the cell count [3, 13] of the same compound?
**A.** 5750 and 5880

**Q.** What about the cell count [3, 14] of the same compound?
**A.** 5250 and 5730

**Q.** What about the fold fluorescence [4] of the same compound?
**A.** 4.88 (inactive)
